Consider 16 compounds from PubChem BioAssay (NCI).

Compounds without any hit were thinned out: in the full panel of roughly 83,000, 20% have a hit.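 Plates (96-well) were seeded with cells, treated with compound at one concentration, and incubated for 48 hours before percent growth was determined.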 A number with no mark means an inactive call. How the source made its calls: active means growth percent below 10; inactive means the rest.

The test relates to CAKI-1 renal. Description: NCI-60 one-dose screen, 48 h (100 = growth as untreated, 0 = no growth, -100 = all killed). As to conditions: 10 µM unless noted.
As for `COc1ccc(NC(=O)c2sc3c(=O)[nH]c(C(F)(F)F)nc3c2C)cc1`, the growth was 85.4%.
Turning to `O=C(Nc1cccc(Cl)c1)Nc1ccccc1Cl`, the growth is 71.4%.
The result for `NC(=O)N/N=C\c1ccc([N+](=O)[O-])o1` reads 86.9%; that for `CCN(CC)Cc1cc(Nc2ccnc3ccc(OC)cc23)ccc1O`, 45.4%; that for `CC(C)(C)c1nn(-c2ccccc2)c2c1C(=O)CSC(c1ccc3c(c1)OCO3)N2` (stereo unspecified), 81.4%.
As to `CN(C)N1C(=O)c2c(Cl)c(Cl)c(Cl)c(Cl)c2C1=O`, the growth is 126%.
As to `O=c1c2cc(Cl)ccc2oc2ccc(OCCCCCN3CCCCC3)cc12`, the growth was 70.8%.
Under `C=CCOc1ccc2c(C)cc(=O)oc2c1` stands 97.9%; under `O=C(CSc1nc2c(n1Nc1ccccc1)-c1ccccc1SC2)Nc1nccs1`, 73.7%.
Turning to `CCNC(=O)c1ccc2c(c1)nc(-c1ccc(Cl)cc1)n2-c1cc(C(C)(C)C)[nH]n1`, the growth was 18.5%.
The result for `CC(C)CC1NC(=O)C(CC(C)C)N(CO)C1=O` (stereo unspecified) reads 99.8%.
For the compound `CCn1c(=O)c(C(=O)NCCCO)c(O)c2ccccc21`, the growth is 116%.
Under `COc1cc(NCC(O)CN(CC(C)C)CC(C)C)c2ncccc2c1` (stereo unspecified) stands 99.2%; under `CC(=O)Nc1ccc(/C=N/N2CCCCCC2)cc1`, 92.7%; under `O=c1oc2ccccc2cc1-c1cc(-c2ccc(-c3cc(-c4cc5ccccc5oc4=O)nc(-c4cc5ccccc5oc4=O)c3)cc2)cc(-c2cc3ccccc3oc2=O)n1`, 105%.
On to `CCN(CC)c1ccc(/C=N/N=C(N)N)cc1`, for which the growth is 45.1%.
